PvdQ inh: P. aeruginosa PvdQ acylase inhibitors, primary screen, biochemical, fluorescence, plate reader and imaging, single point | PvdQ acylase [Pseudomonas aeruginosa LESB58] | purified PvdQ acylase | inhibition, % at 10 µM | 340,000 compounds, 0.063% hits; in the data active = inhibition above about 30%, passing the limit was not always enough
HTR5A inv ctr: HTR5A inverse agonists in luminescence cell assay, primary screen, counter-screen for OPRM1-OPRD1 heterodimer inverse agonist project, full-deck HTS | 5-hydroxytryptamine receptor 5A (Homo sapiens), P47898 | HTR5A cell line, inverse agonism | inhibition, % at 9.3 µM | 340,000 compounds, 0.083% hits | AID 504634, 2011; in the data active = inhibition mostly above about 23%, no sharp cut-off; inactive = mostly below about 18%
CR mimetic SO: reduction of superoxide in aged yeast, primary screen, HTS. superoxide response (% of plate mean), % at 10 µM. AID 2690, 2010. S. cerevisiae aged cells, superoxide DHE fluorescence; stronger effect = lower value. 330,000 compounds, 0.18% hits;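 active = superoxide response under a set limit, about three screen SD below normal, cut at about 65% in these data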;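 also: yeast aged for seven days with compound at 30 °C before DHE staining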
HTR5A ag: HTR5A agonists in luminescence cell assay, primary screen, counter-screen for OPRM1-OPRD1 heterodimer agonist project, full-deck HTS | cell-based | activation, % at 9.3 µM | AID 504692, 2011 | 340,000 compounds, 0.61% hits | 5-hydroxytryptamine receptor 5A (Homo sapiens), P47898; in the data active = activation mostly above about 9.5%, no sharp cut-off; inactive = mostly below about 7.6%
MOR-DOR ag: agonists of OPRM1-OPRD1 heterodimerization, primary screen, cell-based, luminescence | Mu-type opioid receptor (Homo sapiens) + Delta-type opioid receptor (Homo sapiens), … | cells | activation, % at 9.3 µM | 340,000 compounds, 0.3% hits | AID 504326, 2011; in the data active = activation above about 18%
OPRM1-OPRD1 inv: inverse agonists of MOR-DOR heterodimerization, primary screen, cell-based, luminescence; Mu-type opioid receptor (Homo sapiens) + Delta-type opioid receptor (Homo sapiens), …; inhibition, % at 9.3 µM; cell-based MOR-DOR heterodimer luminescence, inverse agonism; 340,000 compounds, 0.21% hits; in the data active = inhibition above about 22%, passing the limit was not always enough
Numbers stand for hits; i = inactive; nt = no result shown. Most compounds without a hit are left out; they make up all but 1.3% or so of the library.

SMILES	PvdQ inh	HTR5A inv ctr	CR mimetic SO	HTR5A ag	MOR-DOR ag	OPRM1-OPRD1 inv
COc1ccc(C)cc1NC(=O)COC(=O)c1ccc2c(c1)OCO2	i	i	i	i	i	i
CCCC(=O)Nc1ccc2c(c1)nc(CN1CCN(C(=O)OCC)CC1)n2CC	i	i	i	9.8	i	i
O=C(Nc1cc(S(=O)(=O)N2CCOCC2)ccc1OCC(F)(F)F)C1=COCCO1	i	i	i	i	i	i
NC(CSC1(c2cccc3ccccc23)c2ccccc2-c2ccccc21)C(=O)O (stereo unspecified)	i	i	nt	i	i	i
C=CCn1c(-c2ccccc2)c[nH]c1=S	i	i	i	i	i	i
Cc1ccc(C)c(NC(=O)C(=O)NCCc2c[nH]c3ccccc23)c1	i	i	i	i	i	i
O=C(COc1cccc(Br)c1)Nc1ccc(Cl)c(S(=O)(=O)N2CCOCC2)c1	i	i	i	9.3	i	i
COc1ccc(-n2c(CN3CCN(c4ccccc4OC)CC3)nc3ccc([N+](=O)[O-])cc3c2=O)c(OC)c1	i	i	nt	9.9	i	i
Cc1sc(-c2ccncc2)nc1OC(=O)c1ccc(F)cc1F	i	i	i	9.8	i	i
COc1cc2c(cc1OC)C(c1ccc(OC)c(OC)c1OC)CC(=O)N2 (stereo unspecified)	i	i	i	10.0	i	i
Cc1nc2ccccc2c2oc(C(=O)Nc3ccc(C(C)C)cc3)cc12	i	i	i	13.8	i	i
COc1ccc(NC(=O)COC(=O)c2cc(S(=O)(=O)N3CCCC3)ccc2O)cc1	i	i	i	i	i	i
CCOC(=O)C1(CC2CC2)CCN(Cc2cn[nH]c2-c2ccccc2)CC1	i	i	i	i	i	i
CC1CC(C)CN(CCCNC(=O)CN2C(=O)CSc3ccc(S(=O)(=O)N4CCOCC4)cc32)C1 (stereo unspecified)	i	i	i	12.3	i	i
O=C(N/N=C/c1c[nH]c2ccccc12)c1cc(-c2ccc(-c3ccccc3)cc2)n[nH]1	i	i	i	12.0	i	i
OC(c1cccc(Cl)c1)c1nccc2ccccc12 (stereo unspecified)	35.5	i	i	i	i	i
O=C(N/N=C/c1ccc([N+](=O)[O-])cc1)c1cc(-c2ccc3c(c2)OCO3)n[nH]1	i	i	i	13	i	i
Cc1cc(C)cc(NC(=O)CSCc2cc(=O)n3ccsc3n2)c1	i	i	i	i	i	i
Cc1ncc(CO)c2c1Oc1nc(-c3ccccc3F)nc(SCC(=O)N(C)c3ccccc3)c1C2	i	i	i	12	20	i
O=C(COc1ccccc1)Nc1ccc(CSc2ccccc2)cc1	i	i	i	11.7	i	i
COc1cc2c(cc1OC)C(c1cccc(OC)c1OC)CC(=O)N2 (stereo unspecified)	i	i	i	i	i	i
Oc1cc2c(c(Cl)c1O)CCNCC2c1ccccc1 (stereo unspecified)	i	i	i	i	i	i
CCC(=O)N1CCc2cc(S(=O)(=O)N3CCCCCC3)ccc21	i	i	i	12.7	i	i
Cc1cc(NC(=O)CSc2nnc(-c3c[nH]c4ccccc34)n2-c2ccc(Cl)cc2)no1	i	i	i	13.5	20.7	i
Cc1ccc2c(c1)COc1c3ccc(C(=O)N[C@@H](C)CO)cc3nn1-2	i	i	i	13.9	i	i
SMILES	PvdQ inh	HTR5A inv ctr	CR mimetic SO	HTR5A ag	MOR-DOR ag	OPRM1-OPRD1 inv
O=C(NC1CCC(O)CC1)c1ccc(-c2ccc([N+](=O)[O-])cc2)o1 (stereo unspecified)	i	i	i	i	i	i
Cc1ccccc1Cn1c(=O)n(-c2ccccc2)c(=O)c2ccc(C(=O)NCc3ccco3)cc21	i	i	i	i	i	i
CCn1nc(NC(C)=O)c2cc3cccc(C)c3nc21	i	i	i	i	i	i
Cc1ccc(NC(=O)CNCc2ccccc2)c(Br)c1	i	i	i	i	i	i
CC(=O)Nc1ccc(SCC(=O)NC(=O)c2ccc(S(=O)(=O)N(C)C)cc2)cc1	i	i	i	i	i	i
CCOC(=O)C1CCN(C(=O)COC(=O)Cc2ccc(Cl)cc2)CC1	i	i	i	i	i	i
Cc1ccc(Nc2cc(Cl)nc(N)n2)c([N+](=O)[O-])c1	i	i	nt	i	i	i
CC(=O)c1cnc2c(-c3ccc(Cl)cc3)cnn2c1C	i	i	i	i	i	i
Cc1cc(C)c(S(=O)(=O)Nc2ccc(O)c(Sc3ncn[nH]3)c2)cc1C	i	i	i	i	i	i
OC(CN1CCN(c2ccccn2)CC1)Cn1c2ccc(Cl)cc2c2cc(Cl)ccc21 (stereo unspecified)	i	i	i	i	i	i
O=C1CC(c2ccc(F)cc2)Cc2nc(N3CCOCC3)ncc21 (stereo unspecified)	i	i	i	i	i	i
COc1ccc(/C=N/NC(=O)CCn2c3ccccc3c3ccccc32)cc1O	i	i	i	i	i	i
Cc1cccc(N(C(=O)c2csnn2)C(C(=O)NC2CCCCC2)c2ccccn2)c1C (stereo unspecified)	i	i	i	i	i	i
COc1nc(OC)nc(N2CCC(NC(=O)C(Cc3ccc(C(C)C)cc3)NC(C)=O)CC2)n1 (stereo unspecified)	i	i	i	10.5	i	i
CCOCCCNC(=O)C(NC(=O)c1ccc(NC(C)=O)cc1)c1ccccc1 (stereo unspecified)	i	i	61.2	i	i	i
COc1ccc(C(=O)C(CCC(CNC(C)(C)C)C(=O)c2ccc(OC)cc2)CNC(C)(C)C)cc1 (stereo unspecified)	i	i	i	12.7	i	i
CCn1nc(NC(=O)C(C)C)c2cc3cccc(C)c3nc21	i	i	i	11	i	i
COC(=O)c1cc(S(=O)(=O)NCC2CCN(Cc3ccc(F)cc3)CC2)cn1C	i	i	i	i	i	i
CCCCC1(C)OC(=O)C(=Cc2ccc(-c3ccc(Cl)c(C(=O)O)c3)o2)C(=O)O1 (stereo unspecified)	i	i	63	i	i	i
CC(C)C[C@@H](CN1CCC[C@@H]1CN1C(=O)C(=O)NC[C@@H]1Cc1ccccc1)N1C[C@H](Cc2ccccc2)N(CC2CCCCCC2)C(=O)C1=O	i	i	nt	10.3	i	i
CC(=O)Nc1sc(N/N=C/c2ccccc2)nc1-c1ccc(C)cc1	i	i	i	13	i	i
Cc1ccc(NC(=O)CN2CCN(c3ccccn3)CC2)cc1S(=O)(=O)N(C)C	i	i	i	9.4	i	i
CC(C)CCN1C(=O)c2ccc(C(=O)Nc3ccc(Br)cc3C(=O)O)cc2C1=O	i	i	i	i	i	i
Nc1ccc(C2(c3ccc(N)cc3)C(=O)Nc3ccccc32)cc1	i	i	i	i	i	i
CCN(CC)CC(=O)Nc1sc2c(c1C(=O)c1ccccc1OC)CCC2	i	i	i	11.2	i	i
O=C(CC(Cc1ccccc1)C(=O)O)Nc1ccc(Cl)c(Cl)c1 (stereo unspecified)	i	i	i	10.0	i	i

Bioassay records (PubChem)
